# About 40 (0.01%) of roughly 330,000 compounds were called active. The call rests on the fitted dose curve; in most records, active means well fitted inhibition curve with a large enough effect; inconclusive means small, poorly fitted or top-dose-only effect, or effect the other way; inactive means flat fitted curve, though single readings scatter. Shown is part of a subset that was picked to be rich in actives. Where a call stands in place of a potency, no number is given.
# Molecular target: Ubiquitin carboxyl-terminal hydrolase 2 (Homo sapiens) (UniProt O75604)
# Sequence (O75604 whole entry, looked up): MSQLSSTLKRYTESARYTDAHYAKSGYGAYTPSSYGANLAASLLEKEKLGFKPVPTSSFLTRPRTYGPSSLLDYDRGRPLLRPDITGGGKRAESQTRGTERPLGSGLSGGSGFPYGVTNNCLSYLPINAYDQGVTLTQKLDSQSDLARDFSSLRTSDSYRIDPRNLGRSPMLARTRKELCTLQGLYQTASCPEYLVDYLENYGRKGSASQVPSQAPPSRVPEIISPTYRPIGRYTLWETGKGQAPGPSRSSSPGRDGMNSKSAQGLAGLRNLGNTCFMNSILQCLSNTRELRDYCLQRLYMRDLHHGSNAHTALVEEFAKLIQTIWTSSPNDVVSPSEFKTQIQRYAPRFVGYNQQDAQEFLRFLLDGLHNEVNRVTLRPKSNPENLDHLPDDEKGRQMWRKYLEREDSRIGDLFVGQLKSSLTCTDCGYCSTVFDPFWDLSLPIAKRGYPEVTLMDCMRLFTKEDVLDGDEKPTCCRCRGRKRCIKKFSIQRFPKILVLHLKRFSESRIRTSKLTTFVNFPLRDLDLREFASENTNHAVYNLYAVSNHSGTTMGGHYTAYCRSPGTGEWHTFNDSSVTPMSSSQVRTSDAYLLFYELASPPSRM
# Assay: qHTS Assay for Inhibitors of Ubiquitin-specific Protease USP2a Using CHOP2 as the Reporter
# Settings: USP2 core, Ub-CHOP2 coupled fluorogenic reporter, 485/531; series mostly up to 38.3 µM
# Excerpt: NIH Molecular Libraries Screening Centers Network [MLSCN] NIH Chemical Genomics Center [NCGC] MLSCN Grant: XO1-MH079852-01 PI Name: Nicholson, Ben. Progenra Inc, Malvern, PA NCGC Assay Overview: Homeostasis of cellular proteins is maintained through a combination of synthesis and degradation. The pathway that accounts for the majority of protein degradation is the ubiquitin-proteasomal pathway. Ubiquitin (Ub) is highly conserved in all cells and the generation of a multi-Ub chain typically targets proteins for degradation by the proteasome. However, ubiquitination is highly reversible and dynamic. Deubiquitination, the reverse process, is catalyzed through the action of enzymes referred to as isopeptidases or deubiquitinating enzymes (DUBs). This group of enzymes is collectively responsible for maintaining adequate pools of free ubiquitin and regulating the ubiquitination status of cellular proteins. The class of DUBs referred to as the ubiquitin-specific proteases (USP) family functions endoproteolytically to cleave Ub chains from a wide range of protein substrates. USP2a deubiquitinates fatty acid synthase (FASN) which has recently been identified as an emerging oncology target. To identify inhibitors of USP2a a cell-free assay was employed. […] The reporter enzyme chosen is an enterokinase called CHOP2, which is activated when the Ub is cleaved by USP2. The free and now activated reporter can subsequently act on its reporter substrate. Thus, this coupled assay gives a fluorescent read-out at excitation/emission wavelengths of 485/531. The assay was developed by Progenra, Inc. and has been licensed for sale by LifeSensors, Inc. as Ub-CHOP2-Reporter-Kit (#PR1101).
# NCGC Assay Protocol Summary: The assay buffer, prepared fresh at the day of the assay, contains 20mM Tris-HCl pH 8.0, 2mM CaCl2, 2mM beta-Mercaptoethanol, 0.05% CHAPS. 3ul of 20nM (10nM final) USP2 core, which is stored on ice, is dispensed into a medium-binding black solid Kalypsys 1,536 well plate using the Kalypsys dispenser. The assay plate is then pinned with 23nL compound with the Kalypsys pintool in columns 5-48. The controls are pinned as follows: column 1 two-fold dilutions of 2M NEM in duplicate; column 2 2M NEM (final concentration 38.2mM); column 3&4 DMSO. The assay plate is incubated at RT for 30min. Subsequently, 1.5uL of 100nM (25nM final) Ub-CHOP2 and 1.5uL of 100nM (25nM final) Reporter Substrate (both stored on ice and protected from light) were dispensed into the plate using the Kalypsys dispenser. Plates were read after 60min RT incubation on a ViewLux (Perkin Elmer) plate reader using the following wavelengths Ex 485nm /Em 531nm. Data were normalized to the to AC100 inhibition (NEM). Concentration-response curves were fitted to the normalized data and the concentration-response curves were then classified based on curve quality (r2), response magnitude and degree of measured activity. The time zero reading was used to flag fluorescence artifacts. Keywords: ubiquitination, deubiquitination, proteases, profluorescent, MLSMR, MLPCN, NIH Roadmap, qHTS, NCGC
# Potency means the concentration at half of the fitted maximal effect.
Compound,"activity change, negative = inhibition",Potency
COc1cccc(CC2(CO)CCN(Cc3cnc(-c4cccc(C)c4)nc3)CC2)c1,inactive,–
CCN(CC)C(=O)CSc1nnc(-c2ccc(S(=O)(=O)NCc3ccccc3Cl)cc2)o1,inactive,–
Cc1cc(C)c(S(=O)(=O)N2CCOCC2)cc1C,inactive,–
CS(=O)(=O)c1ccc(-c2nnn(CC(=O)Nc3ccc4c(c3)OCCO4)n2)cc1,inactive,–
CCOc1ncccc1C(=O)NNC(=O)c1cccc(S(=O)(=O)Nc2ccccc2OC)c1,inactive,–
CCN(CC)C(=O)CSC(Nc1cccc(F)c1)=C(C#N)C#N,inactive,–
CCC(C)NC(=O)C1CCC(=O)N1Cc1ccc(C)cc1 (stereo unspecified),inactive,–
C#CCOCCOCCOCCNc1nc(N2CCN(C(=O)CCCCCCCCCCNC(=O)[C@H]([C@@H](C)CC)n3cc(CCCCN=C(N)N)nn3)CC2)nc(N2CCN(C(=O)CCCCCCCCCCNC(=O)[C@H](CO)n3cc(CCCSC)nn3)CC2)n1,–,6.31 µM (active)
CC1CCc2c(nc3ncnn3c2Nc2ccc(OC(F)(F)F)cc2)C1 (stereo unspecified),inactive,–
C#CCOCCOCCOCCNc1nc(N2CCN(C(=O)CCCCCCCCCCNC(=O)[C@H](CCCCN)n3cc(C)nn3)CC2)nc(N2CCN(C(=O)CCCCCCCCCCNC(=O)[C@H](CO)n3cc(CCCSC)nn3)CC2)n1,inactive,–
Cc1ccc(-n2nc(C)c(C(=O)O)c2-n2cccc2)cc1,inactive,–
O=C(Nc1cc(N2CCOCC2)ncn1)NC1(C(F)(F)F)Oc2ccc(Cl)cc2O1 (stereo unspecified),inactive,–
CC(C)[C@@H]1NC(=O)c2cc([N+](=O)[O-])cc(I)c2NCCC[C@@H](C(=O)NC(CC(=O)O)C(N)=O)NC(=O)[C@H](CO)NC1=O (stereo partly specified),inactive,–
CC(C)C1N=C2c3ccccc3N=C(SCC(=O)c3ccc(O)c(O)c3)N2C1=O (stereo unspecified),inactive,–
CN(C(=O)CCn1c(=S)oc2ccccc21)C1CCCCC1,inactive,–
COc1ccc(Cl)cc1N(CC(=O)N1CCCCC1)S(C)(=O)=O,inactive,–
Cc1nc2nc(COc3ccccc3)[nH]n2c(=O)c1C,inactive,–
Cc1nc(SC(C)C)[nH]c(=O)c1Cc1ccccc1,inactive,–
CC(C)c1ccc(-c2noc(C3CCCN(S(C)(=O)=O)C3)n2)cc1 (stereo unspecified),inactive,–
Cc1ccc(C)c(CSc2nc(-c3ccco3)nc3c2c(=O)n(C)c(=O)n3C)c1,inactive,–
Cc1c(C)c(C)c(S(=O)(=O)NCCc2ccccn2)c(C)c1C,inactive,–
COc1ccc(OC)c(-n2cc3c(=O)n(C)c(=O)n(C)c3c2)c1,inactive,–

Compound,"activity change, negative = inhibition",Potency
CC1(C)CC(=O)c2cc(OCC(=O)NCC3CCCO3)ccc2O1 (stereo unspecified),inactive,–
COc1ccc(C(CC(=O)Nc2ccc(C)cc2)NC(=O)C(F)(F)F)cc1 (stereo unspecified),inactive,–
Cc1cc(NC(=O)CN2CCCCC2C)nc2c1c(=O)oc1ccccc12 (stereo unspecified),inactive,–
COc1ccccc1/C=C/CN1CCC(CO)(Cc2ccccc2)CC1,inactive,–
CCOc1ccc(NC(=O)CCNC(=O)c2ccc(Br)cc2)cc1,inactive,–
COc1ccc(C(c2nnnn2C2CCCCC2)N2CCN(c3ccccc3F)CC2)cc1 (stereo unspecified),inactive,–
O=C(CCS(=O)(=O)c1ccccc1Cl)Nc1ccc(S(=O)(=O)Nc2ncccn2)cc1,inactive,–
COc1ccc(C(=O)NCC2CCCCC2)cc1S(=O)(=O)N1CCCC1,inactive,–
COc1cc2c(C(=O)N3CCN(C)CC3)c(CSc3ccccc3)n(C)c2cc1Br,inactive,–
COc1ccc(CS(=O)/C(Cl)=C(/Cl)C(=O)Nc2ccc(OC)nc2)cc1 (stereo unspecified),inactive,–
Cn1c(=O)c2cc(S(=O)(=O)NCCC(=O)Nc3ccc(F)cc3F)ccc2n(C)c1=O,inactive,–
CCOc1ccc(NS(=O)(=O)c2ccc(C(=O)NC3CCN(Cc4ccccc4)CC3)cc2)cc1,inactive,–
COc1cc(C)c(S(=O)(=O)N2CCOCC2)c(C)c1C,inactive,–
COC(=O)c1ccc(OC(=O)c2nn(C)cc2Cl)c(OC)c1,inactive,–
O=S(=O)(NC1CCN(S(=O)(=O)c2ccc3c(c2)OCCO3)CC1)c1c(F)cccc1F,inactive,–
COc1cccc(-c2nnc(NC(=O)c3ccc(S(=O)(=O)N(CC(C)C)CC(C)C)cc3)o2)c1,inactive,–
COc1ccccc1CNC(=O)CCCNS(=O)(=O)c1cccc2nsnc12,inactive,–
O=C(Cc1csc(Nc2nc(=S)[nH]c3ccccc23)n1)NCCCN1CCN(c2cccc(Cl)c2)CC1,inactive,–
COc1ccc(Nc2ncc(C(=O)N3CCN(c4ccccc4OC)CC3)c3ccccc23)cc1,inactive,–
CCC(C)[C@@H](C(=O)N1CCNCC1)n1cc(CCCCN)nn1 (stereo partly specified),inactive,–
C=CC(COCc1ccccc1)N(Cc1ccccc1)S(=O)(=O)c1ccccc1Br (stereo unspecified),inactive,–
CSC1=NCCN1C(=O)c1ccc(S(=O)(=O)N2CCOCC2)cc1,inactive,–

Compound,"activity change, negative = inhibition",Potency
Cc1cc(-c2n[nH]c(=S)n2/N=C/C(Br)=C/c2ccccc2)n[nH]1,inactive,–
O=C(Nc1cccc(Cl)c1)c1cncn1-c1ccc(F)cc1,inactive,–
CN(CCO)c1ccc(/C=N/Nc2nncc3ccccc23)cc1,inactive,–
COc1ccc(C2COC(=O)C2=N)c(NC(=O)c2ccccc2)c1 (stereo unspecified),inactive,–
Cc1c([N+](=O)[O-])c(N)nn1C,inactive,–
COc1cccc(CNS(=O)(=O)c2csc(C(N)=O)c2)c1,inactive,–
CCCCOC(=O)c1ccc(NC(c2ccc(C)cc2)P(=O)(OC)OC)cc1 (stereo unspecified),inactive,–
Cc1ccc(CN2CCN(Cc3ccccc3-c3ccco3)CC2CCO)o1 (stereo unspecified),inactive,–
NS(=O)(=O)c1ccc(NC(=S)NC(=O)c2cccnc2)cc1,inactive,–
CCn1cc(C(=O)NCc2ccc(OC)cc2OC)c(=O)c2ccc(C)nc21,inactive,–
CCCN(CC(=O)NC(=O)NC1CCCCC1)CC(=O)Nc1cc(Cl)ccc1Cl,inactive,–
CCCOc1ccc(CN(CCO)CCO)cc1C(=O)OC,inactive,–
CC(=O)O[C@H]1CC[C@@]2(C)[C@@H](CC[C@@H]3[C@@H]2CC[C@]2(C)[C@@H](C(C)(C)O)C[C@@H]32)C1,inactive,–
Cc1ccc(NC2=C(Cl)C(=O)OC2OC(=O)c2ccccc2C)cc1 (stereo unspecified),inactive,–
O=C(NNS(=O)(=O)c1ccc(F)cc1)c1cnccn1,inactive,–
CCn1c(SC(C)C(=O)Nc2ccc(N3CCOCC3)cc2)nnc1-c1ccco1 (stereo unspecified),inactive,–
Cc1csc(Nc2ccc(Cl)cc2)[n+]1-c1ccc(Cl)cc1,inactive,–
C[C@@]12C(=O)N(c3cccc(Br)c3)C(=O)N1[C@H](c1ccc(Cl)cc1)[C@@H]1C(=O)N(C3CCCCC3)C(=O)[C@@H]12,inactive,–
O=C(CCc1nnc(Cc2ccc3c(c2)OCO3)o1)NCCc1ccccc1Cl,inactive,–
CCCCCN(C(=O)CCC(=O)OCC(=O)NCc1ccc(OC)cc1)c1c(N)n(CCCC)c(=O)[nH]c1=O,inactive,–
Cc1ccc(NC(=O)N2CCC(O)(c3cccnc3)CC2)cc1,inactive,–
CCOC(=O)c1cc(-c2ccc(Cl)s2)nc2c1c(C)nn2C,inactive,–

Compound,"activity change, negative = inhibition",Potency
COc1ccc(NC(=O)CN2C(=O)C(c3ccccc3)=NC23CCCCCC3)cc1OC,inactive,–
CC(=O)c1ccc(NC(=O)C2CCCN2S(=O)(=O)c2cccs2)cc1 (stereo unspecified),inactive,–
CCOc1ccc(NC(=O)c2ccc(NC(=O)COC(=O)c3ccc(NC(=O)CC#N)cc3)cc2)cc1,–,7.94 µM (active)
Cc1ccc(O)c(/C=N/NC(=O)COc2ccc3c(C)cc(=O)oc3c2)c1,inactive,–
COc1ccc(NC(=O)CN(C)C(=O)c2cccc(S(=O)(=O)N3CCN(c4ccccc4)CC3)c2)cc1,inactive,–
CSc1ncc(C(=O)Nc2ccc(C)cc2C)c(C)n1,inactive,–
O=C1C2C3C=CC(C3)C2C(=O)N1c1ccc(S(=O)(=O)Nc2nccs2)cc1 (stereo unspecified),inactive,–
C#CCOCCOCCOCCNc1nc(N2CCN(C(=O)CCCCCCCCCCNC(=O)Cn3cc(CCCCCN)nn3)CC2)nc(N2CCN(C(=O)CCCCCCCCCCNC(=O)[C@H](CO)n3cc(CCCSC)nn3)CC2)n1,inactive,–
Cc1ccc(S(=O)(=O)Nc2nc(N)n(-c3ccccc3)n2)cc1,inactive,–
CCNC(=O)c1sccc1-n1cccc1,inactive,–
CCCCN(Cc1ccccc1)C(=O)C1CCN(Cc2sccc2C)CC1,inactive,–
Cc1c(-c2nn(C)c(=O)c3ccccc23)oc2ccc(F)cc2c1=O,inactive,–
CC(C)(CNC(=O)c1cc(=O)[nH]c2ccccc12)N1CCOCC1,inactive,–
Cc1cccc(NC(=O)N(Cc2cc3cc(C)cc(C)c3[nH]c2=O)CC2COCCO2)c1 (stereo unspecified),inactive,–
Cc1cccc(OCC(O)CN2CCN(CCN3C(=O)c4cccc5cccc(c45)C3=O)CC2)c1C (stereo unspecified),inactive,–
Cc1sc(NC(=O)C2C3CCC(O3)C2C(=O)O)c(C(=O)OC(C)C)c1-c1ccc(Cl)cc1 (stereo unspecified),inactive,–
N#CCC(=O)Nc1ccc(C(=O)OCC(=O)Nc2sc3c(c2C#N)CCCC3)cc1,inactive,–
Cc1ccc(CNC(=O)Cn2c(=O)c3sccc3n(Cc3cccc([N+](=O)[O-])c3)c2=O)cc1,inactive,–
C[C@@H]1C[C@@H]2O[C@H]2/C=C\C=C\C(=O)Cc2c(Cl)c(O)cc(O)c2C(=O)O1,inactive,–
COc1cc(N/C=C2\CC(=O)NC(C)=C2C#N)cc(OC)c1OC,inactive,–
COc1ccc2c(c1OC)C(=O)c1ccccc1C2=O,inactive,–
CC(C)CC1NC(=O)c2cc(Cl)ccc2-n2c1nc1ccccc1c2=O (stereo unspecified),inactive,–

Compound,"activity change, negative = inhibition",Potency
Cc1ccc(NS(=O)(=O)c2ccc3c(c2)CC(=O)N3)cc1Cl,inactive,–
Cc1cc(NS(=O)(=O)c2ccc(NC(=O)c3cccnc3)cc2)nc(C)n1,inactive,–
CC(C)Cc1nn2c(=O)cc(O)nc2s1,inactive,–
CC(=O)c1c(OCC(=O)N(C)C2CCCCC2)ccc2c(C)cc(=O)oc12,inactive,–
Cc1nc(NC2=NC(C(=O)Nc3ccc(Cl)cc3)CC(=O)N2)nc2ccccc12 (stereo unspecified),inactive,–
O=C(COC(=O)c1cccc(Cl)c1)NC1CCCCCCC1,inactive,–
O=c1[nH]c(=S)[nH]c2[nH]c(=S)[nH]c12,inactive,–
CC(C)OC(=O)C(C#N)c1nc2ccccc2nc1N1CCN(Cc2ccc3c(c2)OCO3)CC1 (stereo unspecified),inactive,–
CN1C2CCC1/C(=C\c1ccccc1Cl)C(=O)/C2=C\c1ccccc1Cl,inactive,–
CC1COC2C(O1)N(S(C)(=O)=O)CCN2S(C)(=O)=O (stereo unspecified),inactive,–
COc1cc(OC)cc(C(=O)N[C@H](C(=O)OCC(=O)NC(C)c2ccccc2)C(C)C)c1 (stereo partly specified),inactive,–
COCc1ccc(C(=O)NC2CC(C)(C)Cc3c2cnn3-c2ccc(C)cc2)o1 (stereo unspecified),inactive,–
CCC(C)N1CC(=O)N2Cc3[nH]c4ccccc4c3C[C@H]2C1=O (stereo partly specified),inactive,–
Fc1ccccc1CNC(=S)Nc1ccc(Cl)cc1,inactive,–
O=[N+]([O-])c1cc([N+](=O)[O-])c2cccnc2c1O,inactive,–
CCCCN=C(N)/C(C(=O)OCC)=C(\O)c1ccc(OC)cc1,inactive,–
CCOC(=O)c1c(CNCc2ccccc2F)c2sc(C)cc2n1C,inactive,–
COc1ccccc1/C=C/C(=O)OCC(=O)NC1CCCCCC1,inactive,–

# From PubChem BioAssay AID463254 (National Center for Advancing Translational Sciences (NCATS), 2010)
